Test results taken from article PMC7862700, “An all-to-all approach to the identification of sequence-specific readers for epigenetic DNA modifications on cytosine”.

Target: T1, ETV7 (Homo sapiens, UniProt Q9Y603 1-341)
T1 sequence: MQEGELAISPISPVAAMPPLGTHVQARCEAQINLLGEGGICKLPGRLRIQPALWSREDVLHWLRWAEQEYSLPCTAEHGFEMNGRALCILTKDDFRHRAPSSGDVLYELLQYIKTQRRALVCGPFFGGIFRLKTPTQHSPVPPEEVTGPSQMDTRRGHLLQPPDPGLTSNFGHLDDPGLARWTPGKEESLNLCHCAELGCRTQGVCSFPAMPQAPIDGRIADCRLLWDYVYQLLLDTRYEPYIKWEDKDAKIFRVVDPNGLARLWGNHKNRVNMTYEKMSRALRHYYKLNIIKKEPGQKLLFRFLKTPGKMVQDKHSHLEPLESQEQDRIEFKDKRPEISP
Assay: DAPPL (digital affinity profiling via proximity ligation, sequencing); 10 mM Tris-HCl pH 7.5, 50 mM NaCl, 1 mM DTT, 4% glycerol, room temperature, 30 min; GST-TFs on glutathione beads, 16-mer random dsDNA library, 0.1% formaldehyde crosslink after washing; high values mean tight binding
Details: protein: recombinant; tags: N-terminal GST; dsDNA, one strand shown
Summary of the method: (§1)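 Yeast served to express human transcription factors as GST fusions, which were then captured on glutathione beads and labelled with DNA barcodes. Pooled with a tag-only sample, they were incubated with 200 nmole of a 16-mer random double-stranded DNA library for 30 min at room temperature in Tris/NaCl/DTT/glycerol buffer, washed, crosslinked with 0.1% formaldehyde, ligated by proximity, amplified by PCR and sequenced. Dividing each hexamer's read frequency for a factor by its frequency for the tag-only sample gives the binding signal.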

Row | Sequence | binding signal
1 | AAATAA | 1.32 fold enrichment (6-mer frequency, TF over GST control)
2 | ACTCTG | 1.21 fold enrichment (6-mer frequency, TF over GST control)
3 | TCTCGT | 1.2 fold enrichment (6-mer frequency, TF over GST control)
4 | TTAACT | 1.16 fold enrichment (6-mer frequency, TF over GST control)
5 | ATGAAA | 1.07 fold enrichment (6-mer frequency, TF over GST control)
6 | GCGATG | 1.31 fold enrichment (6-mer frequency, TF over GST control)
7 | ACTAAC | 1.21 fold enrichment (6-mer frequency, TF over GST control)
8 | ATCTCT | 1.14 fold enrichment (6-mer frequency, TF over GST control)
9 | ACTAGC | 1.16 fold enrichment (6-mer frequency, TF over GST control)
10 | TATTCA | 1.23 fold enrichment (6-mer frequency, TF over GST control)
11 | TTTTAT | 1.34 fold enrichment (6-mer frequency, TF over GST control)
12 | GTTATT | 1.29 fold enrichment (6-mer frequency, TF over GST control)
13 | TTCTAC | 1.54 fold enrichment (6-mer frequency, TF over GST control)
14 | GCTTCT | 1.43 fold enrichment (6-mer frequency, TF over GST control)
15 | AGTGCT | 1.37 fold enrichment (6-mer frequency, TF over GST control)
16 | ATCGAT | 1.11 fold enrichment (6-mer frequency, TF over GST control)
17 | TCTCAG | 1.26 fold enrichment (6-mer frequency, TF over GST control)
18 | CTTCTG | 1.2 fold enrichment (6-mer frequency, TF over GST control)
19 | GCTCTA | 1.19 fold enrichment (6-mer frequency, TF over GST control)
20 | ACTTTA | 1.29 fold enrichment (6-mer frequency, TF over GST control)

Target: T2, ELF5 (Homo sapiens, UniProt Q9UKW6-2 1-255)
T2 sequence: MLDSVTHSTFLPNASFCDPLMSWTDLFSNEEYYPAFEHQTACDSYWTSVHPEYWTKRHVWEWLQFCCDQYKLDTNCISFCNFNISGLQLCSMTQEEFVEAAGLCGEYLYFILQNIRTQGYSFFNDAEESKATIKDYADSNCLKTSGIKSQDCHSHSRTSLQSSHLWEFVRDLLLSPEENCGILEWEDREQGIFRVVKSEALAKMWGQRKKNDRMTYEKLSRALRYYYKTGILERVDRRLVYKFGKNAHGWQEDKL
Assay: as above
Details: protein: recombinant; tags: N-terminal GST; dsDNA, one strand shown
Summary of the method: as §1

Row | Sequence | binding signal
21 | AGTATT | 1.27 fold enrichment (6-mer frequency, TF over GST control)
22 | GCTCTC | 1.2 fold enrichment (6-mer frequency, TF over GST control)
23 | AAAAAT | 1.3 fold enrichment (6-mer frequency, TF over GST control)
24 | TCGACC | 1.28 fold enrichment (6-mer frequency, TF over GST control)
25 | ACAGCT | 1.12 fold enrichment (6-mer frequency, TF over GST control)
26 | TGATGG | 1.26 fold enrichment (6-mer frequency, TF over GST control)
27 | TGATGC | 1.52 fold enrichment (6-mer frequency, TF over GST control)
28 | CCTATA | 1.39 fold enrichment (6-mer frequency, TF over GST control)
29 | TAAGTT | 1.29 fold enrichment (6-mer frequency, TF over GST control)
30 | TTACGG | 1.32 fold enrichment (6-mer frequency, TF over GST control)
31 | TTGATA | 1.21 fold enrichment (6-mer frequency, TF over GST control)
32 | GCTTTC | 1.23 fold enrichment (6-mer frequency, TF over GST control)
33 | AATGTT | 1.62 fold enrichment (6-mer frequency, TF over GST control)
34 | TAATTT | 1.46 fold enrichment (6-mer frequency, TF over GST control)
35 | CCTTGA | 1.37 fold enrichment (6-mer frequency, TF over GST control)
36 | GTTCTT | 1.24 fold enrichment (6-mer frequency, TF over GST control)
37 | CCGAAT | 1.1 fold enrichment (6-mer frequency, TF over GST control)
38 | CCATAA | 1.1 fold enrichment (6-mer frequency, TF over GST control)
39 | CTCTCA | 1.28 fold enrichment (6-mer frequency, TF over GST control)
40 | AAATAA | 1.34 fold enrichment (6-mer frequency, TF over GST control)

Row | Sequence | binding signal
41 | ACTCTG | 1.2 fold enrichment (6-mer frequency, TF over GST control)
42 | TCTCGT | 1.24 fold enrichment (6-mer frequency, TF over GST control)
43 | TTAACT | 1.17 fold enrichment (6-mer frequency, TF over GST control)
44 | ATGAAA | 1.13 fold enrichment (6-mer frequency, TF over GST control)
45 | GCGATG | 1.17 fold enrichment (6-mer frequency, TF over GST control)
46 | ACTAAC | 1.29 fold enrichment (6-mer frequency, TF over GST control)
47 | ATCTCT | 1.25 fold enrichment (6-mer frequency, TF over GST control)
48 | ACTAGC | 1.13 fold enrichment (6-mer frequency, TF over GST control)
49 | TATTCA | 1.24 fold enrichment (6-mer frequency, TF over GST control)
50 | TTTTAT | 1.3 fold enrichment (6-mer frequency, TF over GST control)
51 | GTTATT | 1.21 fold enrichment (6-mer frequency, TF over GST control)
52 | TTCTAC | 1.54 fold enrichment (6-mer frequency, TF over GST control)
53 | GCTTCT | 1.56 fold enrichment (6-mer frequency, TF over GST control)
54 | AGTGCT | 1.48 fold enrichment (6-mer frequency, TF over GST control)
55 | ATCGAT | 1.09 fold enrichment (6-mer frequency, TF over GST control)
56 | TCTCAG | 1.31 fold enrichment (6-mer frequency, TF over GST control)
57 | CTTCTG | 1.39 fold enrichment (6-mer frequency, TF over GST control)
58 | GCTCTA | 1.14 fold enrichment (6-mer frequency, TF over GST control)
59 | ACTTTA | 1.15 fold enrichment (6-mer frequency, TF over GST control)
